In the library only some 1.4% were active in any assay of this set; here they are far more common.
A3G deaminase: APOBEC3G DNA deaminase inhibitors, primary screen, biochemical, fluorescence, single-stranded DNA substrate, uHTS. DNA dC->dU-editing enzyme APOBEC-3G (Homo sapiens), Q9HC16. hit rate 0.28% among 330,000. recombinant A3G, ssDNA deamination FAM/TAMRA fluorescence. inhibition, % at 20 µM;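 active means inhibition of at least 40% at 20 µM, with no more than 30% in the related APOBEC3A deaminase screen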;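 further: plate controls were DMSO wells with A3G for no effect and wells lacking A3G enzyme for full effect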
APOBEC3A inh: APOBEC3A ssDNA deaminase inhibitors, primary screen, selectivity assay for APOBEC3G inhibitor project, biochemical, FAM/TAMRA oligo cleavage fluorescence | recombinant A3A, FAM/TAMRA ssDNA deamination fluorescence | inhibition, % at 20 µM | hit rate 0.41% among 330,000 | AID 493011, 2011;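 active means at least 40% inhibition at 20 µM here, with at most 30% in a related deaminase screen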;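 further: plate controls were A3A with DMSO for no effect and wells lacking A3A enzyme for full effect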
Target sequence (P31941 whole entry, looked up): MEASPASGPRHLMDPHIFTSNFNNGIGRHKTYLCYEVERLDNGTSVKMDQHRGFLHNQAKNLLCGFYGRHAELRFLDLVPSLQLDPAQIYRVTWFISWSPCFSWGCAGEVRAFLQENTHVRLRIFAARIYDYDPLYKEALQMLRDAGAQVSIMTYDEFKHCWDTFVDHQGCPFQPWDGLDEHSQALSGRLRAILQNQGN
FAS TE block: FAS thioesterase domain inhibitors, primary screen, biochemical, fluorescence intensity, uHTS; recombinant FAS-TE, OMFH fluorogenic substrate, fluorescence endpoint; hit rate 0.67% among 360,000; Fatty acid synthase (Homo sapiens), P49327; inhibition, % at 15 µM;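 active means compounds whose normalised, plate-corrected inhibition of enzyme fluorescence in the single-dose primary screen is 50% or more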;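 further: 0% = DMSO with enzyme and 100% = substrate without enzyme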
NPR2 activator: human GC-B receptor activators, primary screen, HEK293 GC-B cells, cGMP TR-FRET, EC30 CNP. Atrial natriuretic peptide receptor 2 (Homo sapiens), P20594. 0% at EC30 CNP, 100% saturating CNP. activation, % at 10 µM. hit rate 0.11% among 370,000. AID 1920062, 2024;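 active means activation at 10 µM reaching about 35% in either raw or pattern-adjusted values, limit read from the data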
GC-A act: GC-A stimulated cGMP production enhancers – HEK293 GC-A cells, cGMP TR-FRET, EC30 ANP, primary screen; Atrial natriuretic peptide receptor 1 (Homo sapiens), P16066; 0% at EC30 ANP, 100% saturating ANP; activation, % at 10 µM; hit rate 0.14% among 370,000; in the data active means activation above about 40%
APOBEC3G confirm: APOBEC3G deaminase inhibitor retest, confirmation, biochemical, fluorescence, single-stranded DNA substrate, single concentration | shares compounds with A3G deaminase | inhibition, % at 20 µM | recombinant A3G ssDNA deaminase, UDG/FAM-TAMRA fluorescence | AID 493152, 2011 | hit rate 72% among 890;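 active means inhibition reaching a set limit in any replicate at 20 µM, the limit being 80% of the first screen's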
UDG ctr A3G: E. coli UDG inhibitors, confirmation, counter-screen for APOBEC3G inhibitor project, biochemical, single concentration, fluorescence, FAM/TAMRA oligo; shares compounds with A3G deaminase; UDG counterscreen; inhibition, % at 20 µM; 710 tested, under 10 active; AID 504715, 2011;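 active means compounds giving 40% or more inhibition at 20 µM in any one of the three replicates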;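 further: plate controls were DMSO wells with UDG and oligo for no effect and DMSO wells lacking both for full effect; inhibitors lower the FAM signal released by uracil excision and alkaline cleavage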
Target sequence (P12295 whole entry, looked up): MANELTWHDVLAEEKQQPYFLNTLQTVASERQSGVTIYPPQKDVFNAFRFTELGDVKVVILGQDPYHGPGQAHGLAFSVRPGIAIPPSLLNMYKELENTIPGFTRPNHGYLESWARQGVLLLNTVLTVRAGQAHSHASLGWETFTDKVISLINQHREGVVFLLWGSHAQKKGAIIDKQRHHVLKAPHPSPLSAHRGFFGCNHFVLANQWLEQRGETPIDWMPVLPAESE
* hit, by the source's call; · = not tested or not shown.

SMILES | A3G deaminase | APOBEC3A inh | FAS TE block | NPR2 activator | GC-A act | APOBEC3G confirm | UDG ctr A3G
O=S(=O)(CC1NCc2cc(F)ccc21)NCc1ccccc1 (stereo not drawn) | · | · | · | 0.8 | 0.9 | · | ·
COCC(=O)Nc1cc([N+](=O)[O-])ccc1OC | -4.5 | 1.9 | -12.0 | 0.1 | -1.6 | · | ·
Cc1occc1-c1n[nH]c(=S)n1-c1ccccc1 | 42.0* | -2.4 | -5.2 | 1.0 | 2.3 | 14.4* | -5.4
O=C(Nc1nc(-c2nc3ccccc3s2)cs1)c1ccco1 | -6.0 | 0.3 | -2.3 | -4.9 | 0.5 | · | ·
Cc1cccc(CSc2ncnc3nc[nH]c23)c1 | -0.3 | 0.8 | -11.9 | 1.4 | -1.9 | · | ·
COC(=O)CSc1n[nH]c(=S)s1 | 49.9* | -2.1 | -9.0 | 2.1 | -0.2 | 64.9* | 1.6
CCc1nc(-c2ccc(-c3ccc(OC)cc3)nc2OC)no1 | -2.1 | 1.1 | 15.8 | -5.9 | -0.6 | · | ·
CCN1CCN(S(=O)(=O)c2ccc(Cl)c(C(=O)N(C)C3CCCCC3)c2)CC1 | · | · | -4.6 | 4.6 | 0.8 | · | ·
Cc1ccc(-n2c(-c3ccco3)n[nH]c2=S)cc1 | 44.5* | -3.1 | -5.8 | -0.6 | -1.8 | 72.0* | 1.1
C=CCn1c(N)c(C(=O)NCCC2=CCCCC2)sc1=S | 47.2* | 1.8 | 19.1 | 37.6* | 31.4 | 8.0 | ·
c1csc(-c2nn3c(Cn4cnc5ccccc54)nnc3s2)c1 | 52.6* | 5.2 | -5.3 | -0.1 | -13.4 | 37.7* | -3.7
COC1C(O)CCC2(CO2)C1C1(C)OC1CC=C(C)C (stereo not drawn) | · | · | · | 2.1 | 4.0 | · | ·
Cc1ccc(/C=N/n2c(-c3ccncc3)n[nH]c2=S)o1 | 46.7* | -3.8 | -9.0 | 4.3 | 0.8 | 90.3* | -3.2
COc1ccc(/C=C(/NC(=O)c2ccccc2)C(=O)N/N=C/c2cccs2)cc1OC | -0.6 | -2.1 | -4.5 | 6.2 | 2.4 | · | ·
O=C(CC1(O)C(=O)Nc2ccccc21)c1ccccc1O (stereo not drawn) | -4.7 | -1.5 | -5.6 | -2.1 | -4.8 | · | ·
COC(=O)C1=C(C)N(Cc2ccccc2C(F)(F)F)C(=NCc2ccc(OC)cc2)NC1c1ccc(C(F)(F)F)cc1 (stereo not drawn) | · | · | · | -9.0 | -15.3 | · | ·
COc1ccc(NC(=O)CCCNS(=O)(=O)c2ccc3[nH]c(=O)oc3c2)cc1OC | · | · | · | -2.8 | 4.9 | · | ·
Cc1c(/C=N/Nc2ccc(F)cc2)c(O)n(C)c(=O)c1C#N | 63.6* | -1.1 | -2.4 | 3.8 | 2.0 | -1.0 | -3.0
Cc1cc(C)c(NC(=O)CNC(=O)[C@@H]2CCCN2C(=O)c2cccs2)c(C)c1 | -1.6 | 1.9 | -1.9 | -0.4 | -1.5 | · | ·
CCn1c2c(n(C(C)=O)c1=O)C[C@@H](c1ccccc1)[C@@H](C)[C@@H](C(=O)N1CCCC1)C2 | · | · | · | 4.5 | -0.1 | · | ·
C=CCn1c(-c2ccc3ncccc3c2)n[nH]c1=S | 56.3* | 1.4 | -4.3 | -3.7 | -0.3 | 59.7* | -4.0
Cc1cccc(/C=N/n2c(-c3ccncc3)n[nH]c2=S)c1 | 78.5* | -2.3 | -4.4 | -2.3 | 8.0 | 99.3* | -1.7
C=CCn1c(-c2sc3nc(C)cc(C)c3c2N)n[nH]c1=S | 49.3* | -3.5 | -7.7 | 4.3 | 23.5 | 77.1* | -4.8
C=CCN=C1NC(c2ccccc2C(F)(F)F)C(C(=O)OC)=C(C)N1Cc1cccc(C(F)(F)F)c1 (stereo not drawn) | · | · | · | -14.7 | -18.4 | · | ·
Cc1cccc(C)c1OCc1n[nH]c(=S)n1N | 40.3* | 3.2 | -8.1 | -4.9 | 0.7 | 54.5* | -3.1
CCOC(=O)c1ccc(-n2c(=S)sc3c(=O)[nH]c(C)nc32)cc1 | 55.7* | 5.5 | -20.7 | · | · | 40.1* | 1.6
CCOC(=O)Cc1csc(-n2sc3ccccc3c2=O)n1 | 81.4* | 0.3 | -6.7 | 9.6 | 4.6 | 84.0* | 3.2
Cc1ccsc1/C=N/n1c(-c2ccco2)n[nH]c1=S | 42.1* | -0.5 | -8.1 | 0.7 | 1.1 | 76.8* | -3.0
CC(=O)O[C@H]1C=C[C@@H](NC(=O)OC(C)(C)C)C1 | · | · | · | -0.9 | 2.1 | · | ·

From PubChem
